Assay results published in PubChem BioAssay AID720597 (Broad Institute, 2013).
Entries with a potency or affinity are not part of this list. Activity calls are given as the source filed them.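 Rule for the calls: active = fitted half-maximal dose no more than twice the top valid tested dose, for compounds that lower signal; inconclusive = fit invalid, or curve flat with activity between -70 and -30; inactive = potency past limit, curve flat within ±30, or signal increasing.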

Target: NAD-dependent protein deacylase sirtuin-5, mitochondrial (Homo sapiens) (UniProt Q9NXA8)
Test: SIRT5 deacylase inhibitors, dose response, biochemical, fluorescence imaging, cherry-pick, set 6 (AID 720597);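 note: lower AMC signal can also come from blocking the trypsin step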
Conditions: Purified SirT5, succinyl-peptide-AMC/trypsin fluorescence; series mostly up to 15 µM

Chain of NAD-dependent protein deacylase sirtuin-5, mitochondrial (Homo sapiens) (Q9NXA8 whole entry, looked up): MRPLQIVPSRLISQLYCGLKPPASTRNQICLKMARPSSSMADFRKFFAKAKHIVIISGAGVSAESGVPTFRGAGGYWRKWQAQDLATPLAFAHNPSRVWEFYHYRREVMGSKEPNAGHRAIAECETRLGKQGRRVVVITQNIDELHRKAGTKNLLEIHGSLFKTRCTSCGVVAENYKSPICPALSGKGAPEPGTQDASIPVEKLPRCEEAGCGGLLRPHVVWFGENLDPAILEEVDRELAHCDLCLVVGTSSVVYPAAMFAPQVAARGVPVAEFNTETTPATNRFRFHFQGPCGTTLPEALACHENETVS

outcome, inactive:
CO[C@H]1CN(C)C(=O)c2cc(NC(=O)NC(C)C)ccc2OC[C@@H](C)N(C(=O)CC2CC2)C[C@@H]1C
Cc1ccc(S(=O)(=O)N(C)C[C@H]2OCCCC[C@H](C)Oc3ccc(NS(=O)(=O)c4ccc(Cl)cc4)cc3C(=O)N([C@@H](C)CO)C[C@H]2C)cc1
COc1ccc(S(=O)(=O)Nc2ccc3c(c2)CC(=O)N([C@@H](C)CO)C[C@@H](C)[C@H](CN(C)CC2CCCCC2)O3)cc1
O=C(NCC[C@H]1CC[C@@H](NS(=O)(=O)c2cccc(F)c2)[C@H](CO)O1)C1CCOCC1
CO[C@H]1CN(C)C(=O)c2cc(NC(=O)c3ccccc3F)ccc2OC[C@H](C)NC[C@@H]1C
COc1ccccc1-c1ccc2n(c1=O)C[C@@H]1[C@@H](CO)[C@H](C(=O)N3CCCCC3)[C@H]2N1CC1CC1
O=S(=O)(c1ccc(F)cc1)N1CCCCN2[C@H](CO)[C@H](c3ccc(C#CC4CCCC4)cc3)[C@@H]2C1
COc1ccccc1S(=O)(=O)N(C)C[C@@H]1Oc2cc(C#CCC(C)C)ccc2S(=O)(=O)N([C@H](C)CO)C[C@H]1C
COc1ccc(S(=O)(=O)N(C)C[C@@H]2OCCCC[C@H](C)Oc3ccc(NS(=O)(=O)c4cccs4)cc3C(=O)N([C@@H](C)CO)C[C@H]2C)cc1
COc1ccc(S(=O)(=O)Nc2ccc3c(c2)C(=O)N([C@H](C)CO)C[C@@H](C)[C@H](CN(C)S(=O)(=O)c2ccccc2)OCCCC[C@@H](C)O3)cc1
Cc1ccc(S(=O)(=O)N(C)C[C@@H]2OCCCC[C@@H](C)Oc3ccc(NS(=O)(=O)c4ccc(F)cc4)cc3C(=O)N([C@H](C)CO)C[C@H]2C)cc1
C[C@H]1CN([C@@H](C)CO)S(=O)(=O)c2ccc(C#Cc3ccc(F)cc3)cc2O[C@H]1CN(C)S(=O)(=O)c1ccc(F)cc1
Cc1ccc(S(=O)(=O)N(C)C[C@@H]2OCCCC[C@@H](C)Oc3ccc(NS(=O)(=O)c4ccc(F)cc4)cc3C(=O)N([C@@H](C)CO)C[C@@H]2C)cc1
C[C@@H]1CN([C@H](C)CO)S(=O)(=O)c2ccc(C#Cc3ccc(F)cc3)cc2O[C@@H]1CN(C)C(=O)NC1CCCCC1
COc1ccc(CN(C)C[C@@H]2Oc3ccc(NC(=O)Nc4ccc(OC)cc4)cc3C(=O)N([C@@H](C)CO)C[C@H]2C)cc1
COCC(=O)N(C)C[C@H]1[C@H](c2ccccc2)[C@@H](CO)N1C(=O)Cc1ccncc1
Cc1ccc(S(=O)(=O)Nc2ccc3c(c2)C(=O)N([C@@H](C)CO)C[C@H](C)[C@@H](CN(C)S(=O)(=O)c2ccccc2)OCCCC[C@@H](C)O3)cc1
C[C@H]1CN([C@@H](C)CO)C(=O)c2cc(C#CC3CCCCC3)cnc2O[C@@H]1CN(C)S(=O)(=O)c1cccc(F)c1
O=C(NCC[C@H]1CC[C@@H](NC(=O)C2CC2)[C@H](CO)O1)c1cc(Cl)cc(Cl)c1
COc1ccc(NC(=O)N(C)C[C@@H]2Oc3cc(C#CCC(C)C)ccc3S(=O)(=O)N([C@H](C)CO)C[C@H]2C)cc1
COc1ccccc1-c1ccc2c(c1)O[C@H](CN(C)S(=O)(=O)c1ccc(F)cc1)[C@@H](C)CN([C@@H](C)CO)S2(=O)=O
C[C@@H]1CN([C@@H](C)CO)C(=O)c2ccccc2-c2ccccc2CO[C@H]1CN(C)Cc1ccccc1C(F)(F)F
C[C@H](CO)N1C[C@H](C)[C@H](CN(C)Cc2ccccc2F)Oc2cc(C#CC3CC3)ccc2S1(=O)=O
C[C@H]1CN([C@@H](C)CO)C(=O)Cc2cc(NC(=O)Nc3ccc(F)cc3)ccc2O[C@H]1CN(C)C
O=C(CCN1CCCCC1)N[C@@H]1CC[C@H](CC(=O)N2CCC(Cc3ccccc3)CC2)O[C@@H]1CO
COc1ccc(S(=O)(=O)Nc2ccc3c(c2)C(=O)N([C@@H](C)CO)C[C@@H](C)[C@@H](CN(C)S(=O)(=O)c2ccc(Cl)cc2)OCCCC[C@H](C)O3)cc1
COc1ccc(S(=O)(=O)N[C@H]2C=C[C@@H](CC(=O)NCCc3ccncc3)O[C@H]2CO)cc1
Cc1noc(C)c1NC(=O)Nc1ccc2c(c1)C(=O)N([C@H](C)CO)C[C@@H](C)[C@@H](CN(C)Cc1ccc(C(=O)Nc3ccccc3N)cc1)O2
